The results in this text go back to PubChem BioAssay (NCATS).

Results filed as inconclusive are left out. A call without a number means that no potency is given here. Active and inactive are the calls of the source. Calls follow the shape of the dose curve; as a rule, active = well fitted inhibition curve with a large enough effect; inconclusive = small, poorly fitted or top-dose-only effect; inactive = no such curve, though single readings can be large or run the other way. Peptide text beside a SMILES is read from it. * marks the point of attachment. Hexanoyl = CCCCCC(=O)*

This assay deals with Retinaldehyde dehydrogenase 3 (Homo sapiens) (UniProt P47895). Briefly: qHTS for Inhibitors of the Aldehyde Dehydrogenase Family (ALDH1A3) Primary screen (AID 2061315). To be noted: ALDH inhibition qHTS; series mostly up to 56 µM. (qHTS replaces the single test concentration by a dilution series.)
Regarding `Cc1cc(CS(=O)(=O)c2ccccc2)cc(OCc2ccc(CN3CCC[C@H]3CO)cc2)c1`, the Potency result is “inactive”.

On to `C=C1CCC2C(C)(C)C(O)CCC2(C)C1CCC(C)CCOC(C)=O` (configuration not stated), for which the Potency result was “inactive”.

Turning to `CC(C)C(O)(CO)CCO[C@@H]1O[C@H](CO[C@H]2OC[C@](O)(CO)[C@H]2O)[C@@H](O)[C@H](O)[C@H]1O` (some centres not stated), the Potency result was “inactive”.

Consider `CC1OC(O[C@H]2CC[C@@]3(C)C(CC[C@]4(C)C3CC=C3C5CC(C)(C)CC[C@]5(C(=O)OC5OC(CO)C(OC6OC(COC7OCC(O)C(O)C7O)C(O)C(O)C6O)C(O)C5O)CC[C@]34C)C2(C)C)C(O)C(O)C1OC1OCC(OC2OCC(O)C(O)C2O)C(O)C1O` (some centres not stated), for which the activity change, negative = inhibition was 10.3% [at 11.2 µM] (inactive).

With `CC(O)C(O)/C=C/C=C/C(=O)O[C@@H]1C=C2COC(=O)[C@]2(O)[C@@]2(C)CCCC(C)(C)C12` (some centres not stated), the Potency result was “inactive”.

Turning to `CC1(C)C[C@H]2C3=CCC4[C@@]5(C)CC[C@H](O[C@H]6O[C@H](C(=O)O)[C@@H](O)[C@H](O)[C@H]6O[C@H]6O[C@H](CO)[C@@H](O)[C@H](O)[C@H]6O[C@@H]6O[C@H](CO)[C@@H](O)[C@H](O)[C@H]6O)[C@](C)(CO)C5CC[C@@]4(C)[C@]3(C)CC[C@@]2(C)[C@H](O[C@@H]2OC[C@H](O)[C@H](OC3O[C@H](CO)[C@@H](O)[C@H](O)[C@H]3O)[C@H]2O)[C@@H]1O` (some centres not stated), the activity change, negative = inhibition was 14.7% [at 11.2 µM] (inactive).

As to `CCC(C)CC(=O)OC1C(=O)C(CO)=CC(O)C1C(C)C` (configuration not stated), the Potency result was “inactive”.

Regarding `C=C[C@](C)(O)CC[C@H]1C(C)=CC(=O)[C@H]2C(C)(C)CCC[C@]12C`, the Potency result is “inactive”.

For the compound `C[C@H]1CC[C@@]2(OC1)O[C@H]1CC3C4CC[C@H]5C[C@@H](O[C@@H]6O[C@H](CO)[C@H](O[C@@H]7O[C@H](CO)[C@@H](O)[C@H](O[C@@H]8OC[C@@H](O)[C@H](O)[C@H]8O)[C@H]7O[C@@H]7O[C@H](CO)[C@@H](O)[C@H](O)[C@H]7O)[C@H](O)[C@H]6O)[C@H](O)C[C@]5(C)C4=CC(=O)[C@]3(C)[C@H]1[C@@H]2C` (some centres not stated), the Potency result is “inactive”.

As for `CC(O)(C(=O)O)C1CCC2(C)C1CCC1(C)C2CCC2C3(C)CCC(O)C(C)(COC4OC(CO)C(O)C(O)C4O)C3CCC21C` (configuration not stated), the Potency entry is “inactive”.

For `CC1(C)CC[C@]2(C(=O)O)CC[C@]3(C)C(=CCC4[C@@]5(C)CCC(O[C@@H]6OC[C@H](O)[C@H](O)[C@H]6O[C@@H]6O[C@H](CO)[C@@H](O)[C@H](O)[C@H]6O)[C@@](C)(CO)C5CC[C@]43C)[C@@H]2C1` (some centres not stated), the Potency result was “inactive”.

For `Cc1cc(C)c(NC(=O)N(Cc2ccc3c(c2)Cc2ccccc2-3)C2CCCCCC2)c(C)c1`, the Potency entry is “inactive”.

Consider `N#Cc1cccc(-c2nc(-c3cccnc3)no2)c1`, for which the Potency entry was “inactive”.

Consider `C=C1C(=O)OC2/C=C(\C)CC3C=C(CC/C=C(\C)CCC12)C(=O)O3` (configuration not stated), for which the Potency entry is “inactive”.

`CC1(C)CC[C@]2(C(=O)O)CC[C@]3(C)C(=CCC4[C@@]5(C)CC[C@H](O[C@@H]6O[C@H](CO)[C@@H](O)[C@H](O)[C@H]6O[C@@H]6O[C@H](CO)[C@@H](O)[C@H](O)[C@H]6O)[C@@](C)(CO)C5CC[C@]43C)[C@@H]2C1` (some centres not stated): the Potency entry was “inactive”.

On to `COc1ccc(/C=C\C(=O)O)c(O[C@@H]2O[C@H](CO)[C@@H](O)[C@H](O)[C@H]2O)c1`, for which the Potency entry is “inactive”.

Regarding `Cc1ccc2c(n1)Oc1ccc(C(C)C(=O)OCC(=O)N(C)C)cc1C2` (configuration not stated), the Potency entry was “inactive”.

On to `C=C1CC2OC(=O)C(COC)C2C(OC(=O)/C(C)=C\C)CC2(C)OC1=CC2=O` (configuration not stated), for which the Potency entry is “inactive”.

With `Cc1ccc([C@@H]2CC=C(C(=O)O)[C@H](c3ccc(C(C)(C)C)cc3)N2S(=O)(=O)c2ccc(C)cc2)cc1`, the Potency result was “inactive”.

For `C=C1CC2C3(C)C(OC(C)=O)CC(=O)OC(C)(C)C3C(O)C(OC(C)=O)C2(C)C2C(=O)OC(C)C(=O)C12C` (configuration not stated), the Potency result is “inactive”.

With `CC(=O)Nc1ccn(C2COC(COC(=O)c3ccccc3)O2)c(=O)n1` (configuration not stated), the Potency entry is “inactive”.

Consider `O=C(O)c1cccc(CN2C(=O)/C(=C(\c3ccccc3)c3ccc(Cl)cc3)c3ccccc32)c1`, for which the Potency result is “inactive”.

With `C/C=C1/C[N+](C)([O-])C2Cc3c([nH]c4ccccc34)C(=O)CC1C2C(=O)OC` (configuration not stated), the Potency result was “inactive”.

`CCCCCC(=O)N1CCC[C@H]1C(=O)N[C@@H](Cc1ccc(O)cc1)C(=O)OC` (Hexanoyl-Pro-Tyr-OMe): the Potency result was “inactive”.

Consider `C[C@@H]1O[C@@H](O[C@H]2[C@H](OC(=O)[C@]34CCC(C)(C)C[C@H]3C3=CCC5[C@@]6(C)C[C@@H](O)[C@@H](O[C@@H]7O[C@H](CO)[C@@H](O)[C@H](O)[C@H]7O)[C@@](C)(CO)C6[C@H](O)C[C@@]5(C)[C@]3(C)CC4)OC[C@H](O)[C@@H]2O)[C@H](O)[C@H](O[C@@H]2OC[C@](O)(CO)[C@H]2O)[C@H]1O[C@@H]1OC[C@@H](O)[C@H](O[C@H]2O[C@H](C)[C@@H](O)[C@H](O)[C@@H]2O)[C@H]1O` (some centres not stated), for which the activity change, negative = inhibition was 2.17% [at 11.2 µM] (inactive).

On to `C=C(C(=O)O)[C@H]1C[C@]2(C)[C@@H](O)CC[C@]23O[C@H]1C[C@@H]3C`, for which the Potency result is “inactive”.

On to `CC1(C(=O)O)CCCC2(C)C1CCC13CC(CCC21)C1(CO)OC31` (configuration not stated), for which the Potency result is “inactive”.
